For eight molecules, z-score and composite z-score results are on record in PubChem BioAssay.

Calls of active or inactive are those of the source.

Assay [1] in a line: optical density shifts of acrAB sulA E. coli – strain DRC41, OD650, 48 h, E. coli filamentation inducer project, primary screen (AID 1152).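 Also: E. coli MC1000 strain DRC41 lacking acrAB efflux pump and sulA.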 To be noted: higher = more signal, called active from +8 up or from −8 down.
Assay [2] in a line: probe aLefty1 binding on compound microarray – biochemical, small-molecule microarray, 635/667 nm fluorescence, primary screen (AID 1153).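 Also: score merges spot fluorescence with signal-to-noise ratio from the scanned slide images.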 To be noted: higher = more signal.
The nature of assay [3]: plasmodial surface anion channel blockers, osmotic lysis – cell-based, P. falciparum Indochina, OD700, 1 h, primary screen (AID 1154). To be noted: P. falciparum Indochina infected RBC osmotic lysis, higher = more signal, called active from +8 up or from −8 down.
Assay [4] in a line: plasmodial surface anion channel blockers, osmotic lysis – cell-based, P. falciparum Indochina, OD700, 2 h, primary screen (AID 1155).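 Also: lysis reports solute entry through the parasite surface anion channel PSAC.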 Particulars: P. falciparum Indochina infected erythrocytes, higher = more signal, called active from +8 up or from −8 down.
Assay [5] in a line: changes in parasitized red cell lysis, either direction – P. falciparum Indochina, OD700, 3 h, PSAC antagonist project, primary screen (AID 1156). Particulars: P. falciparum-infected erythrocytes, osmotic lysis, higher = more signal, called active from +8 up or from −8 down.
Assay [6] can be described thus: plasmodial surface anion channel blockers, osmotic lysis – cell-based, P. falciparum Indochina, OD700, 18 h, primary screen (AID 1157). To be noted: P. falciparum Indochina infected erythrocytes, osmotic lysis OD700, 18 h; higher = more signal, called active from +8 up or from −8 down.
A short description of assay [7]: S6 kinase pathway phospho-S6 level changes – cell-based, A549, cytoblot, luminescence, serum-stimulated, primary screen (AID 1158).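 Also: serum-stimulated A549 lung adenocarcinoma cells; signal is phosphorylated S6 detected by cytoblot immunostaining with HRP secondary.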 Particulars: 5 h, higher = more signal.
The target of assay [8] is NADPH oxidase 2 (Homo sapiens) (UniProt P04839). In words: compounds shifting NOX2 Amplex Red fluorescence – cell-based, HEK293-NOX2, PMA-stimulated, NOX inhibitor project, primary screen (AID 1159). Also: test concentration not given here. Particulars: 45 min, higher = more signal, called active from +8 up or from −8 down.
NADPH oxidase 2 (Homo sapiens), sequence (P04839 whole entry, looked up): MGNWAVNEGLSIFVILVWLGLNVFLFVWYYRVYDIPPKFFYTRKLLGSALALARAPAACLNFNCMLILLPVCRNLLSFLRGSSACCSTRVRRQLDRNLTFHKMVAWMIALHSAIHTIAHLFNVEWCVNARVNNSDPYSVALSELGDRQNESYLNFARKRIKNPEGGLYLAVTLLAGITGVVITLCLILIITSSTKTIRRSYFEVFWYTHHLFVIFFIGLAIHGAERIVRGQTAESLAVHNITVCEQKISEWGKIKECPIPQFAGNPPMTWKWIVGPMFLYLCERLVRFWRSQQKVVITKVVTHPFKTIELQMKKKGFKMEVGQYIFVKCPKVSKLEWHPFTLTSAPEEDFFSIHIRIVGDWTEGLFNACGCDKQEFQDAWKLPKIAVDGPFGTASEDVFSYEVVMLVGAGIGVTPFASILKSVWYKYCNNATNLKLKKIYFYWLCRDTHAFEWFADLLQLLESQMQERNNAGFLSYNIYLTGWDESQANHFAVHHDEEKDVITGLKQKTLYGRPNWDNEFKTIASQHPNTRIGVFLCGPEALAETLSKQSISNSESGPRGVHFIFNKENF
For assay [9], the target named is NADPH oxidase 4 (Homo sapiens) (UniProt Q9NPH5). Kind of assay: compounds shifting NOX4 Amplex Red fluorescence – cell-based, HEK293-NOX4, tetracycline-induced, NOX inhibitor project, primary screen (AID 1160). To be noted: HEK293-NOX4, Amplex Red H2O2 fluorescence, 45 min; higher = more signal, called active from +8 up or from −8 down.
NADPH oxidase 4 (Homo sapiens), sequence (Q9NPH5 whole entry, looked up): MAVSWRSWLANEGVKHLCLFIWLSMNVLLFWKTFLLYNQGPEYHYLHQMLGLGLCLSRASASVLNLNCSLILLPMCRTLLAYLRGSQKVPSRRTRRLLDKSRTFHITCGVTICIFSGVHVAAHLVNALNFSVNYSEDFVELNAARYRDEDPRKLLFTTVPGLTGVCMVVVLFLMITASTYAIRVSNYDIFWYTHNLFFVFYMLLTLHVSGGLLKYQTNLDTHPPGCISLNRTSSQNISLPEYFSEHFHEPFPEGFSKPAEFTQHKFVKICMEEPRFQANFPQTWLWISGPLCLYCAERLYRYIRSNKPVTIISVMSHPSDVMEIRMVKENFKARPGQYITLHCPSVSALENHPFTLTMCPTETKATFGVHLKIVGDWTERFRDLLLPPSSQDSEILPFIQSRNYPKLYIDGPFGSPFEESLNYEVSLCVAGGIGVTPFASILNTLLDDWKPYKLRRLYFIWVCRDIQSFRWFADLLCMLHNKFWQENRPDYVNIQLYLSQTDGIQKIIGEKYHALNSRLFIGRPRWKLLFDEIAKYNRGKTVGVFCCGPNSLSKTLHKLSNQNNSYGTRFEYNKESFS
In assay [10] the target is NADPH oxidase 5 (Homo sapiens) (UniProt Q96PH1). Kind of assay: compounds shifting NOX5 Amplex Red fluorescence – cell-based, HEK293-NOX5, NOX inhibitor project, primary screen (AID 1161). Particulars: HEK293-NOX5, ionomycin, 45 min, higher = more signal.
NADPH oxidase 5 (Homo sapiens), sequence (Q96PH1 whole entry, looked up): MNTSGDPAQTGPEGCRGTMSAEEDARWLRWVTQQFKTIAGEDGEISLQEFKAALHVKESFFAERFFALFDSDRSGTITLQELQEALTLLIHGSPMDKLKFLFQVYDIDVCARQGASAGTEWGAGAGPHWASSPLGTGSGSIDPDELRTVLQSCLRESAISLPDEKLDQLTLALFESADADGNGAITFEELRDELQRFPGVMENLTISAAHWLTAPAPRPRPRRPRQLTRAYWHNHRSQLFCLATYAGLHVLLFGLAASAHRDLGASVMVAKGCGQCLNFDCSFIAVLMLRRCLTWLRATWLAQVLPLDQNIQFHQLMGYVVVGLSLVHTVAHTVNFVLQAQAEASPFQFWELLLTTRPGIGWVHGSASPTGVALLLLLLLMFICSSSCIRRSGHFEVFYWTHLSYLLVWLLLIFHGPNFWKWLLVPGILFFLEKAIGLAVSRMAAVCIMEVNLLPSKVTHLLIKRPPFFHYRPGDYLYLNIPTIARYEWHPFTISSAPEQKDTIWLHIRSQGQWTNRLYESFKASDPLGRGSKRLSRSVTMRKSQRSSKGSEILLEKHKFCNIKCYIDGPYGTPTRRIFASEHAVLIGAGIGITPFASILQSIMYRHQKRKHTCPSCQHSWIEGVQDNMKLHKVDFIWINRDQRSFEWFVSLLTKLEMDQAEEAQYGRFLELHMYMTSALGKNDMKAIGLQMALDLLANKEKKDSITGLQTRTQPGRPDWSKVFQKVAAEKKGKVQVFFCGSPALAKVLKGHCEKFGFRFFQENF
The nature of assay [11]: compound effects on lung adenocarcinoma cell viability – A549, calcein-AM fluorescence, 48 h, basal, profiling panel (AID 1162). Also: test concentration not given here. Particulars: higher = more signal.
A short description of assay [12]: compound effects on differentiated 3T3-L1 adipocyte viability – cell-based, 3T3-L1 adipocytes, calcein-AM fluorescence, 48 h, basal, profiling panel (AID 1163). Also: test concentration not given here. Particulars: 3T3-L1 adipocytes viability, higher = more signal.
The nature of assay [13]: compound effects on hepatocellular carcinoma cell viability – HepG2, calcein-AM fluorescence, 48 h, basal, profiling panel (AID 1164). Also: test concentration not given here. Particulars: higher = more signal.
The nature of assay [14]: compound effects on multiple myeloma cell viability – MM1S, calcein-AM fluorescence, 48 h, basal, profiling panel (AID 1165).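 Also: viability of MM1S multiple myeloma cells under basal unstimulated conditions; test concentration not given here.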 Particulars: higher = more signal.
Assay [15] is described as follows: calcein-AM signal in unstimulated myeloma cells – cell-based, calcein-AM fluorescence, 48 h, PK04 Diversity Set, profiling panel (AID 1166).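 Also: cells grown under basal conditions without added stimulus; test concentration not given here.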 Particulars: RPMI8226 myeloma viability, higher = more signal.
The nature of assay [16]: JC-1 mitochondrial signal, unstimulated HepG2 cells – cell-based, JC-1 fluorescence, 24 h, 100 nL compound, profiling panel (AID 1167). Also: test concentration not given here. Particulars: HepG2 mitochondrial potential, higher = more signal.
Assay [17] can be described thus: JC-1 mitochondrial signal, unstimulated adipocytes – cell-based, JC-1 fluorescence, 3T3-L1 adipocytes, 24 h, 100 nL compound, profiling panel (AID 1168). Also: test concentration not given here. To be noted: JC-1 mitochondrial fluorescence, higher = more signal, called active from +8 up or from −8 down.
Assay [18] is described as follows: JC-1 mitochondrial signal, unstimulated myeloma cells – cell-based, JC-1 fluorescence, RPMI8226, 24 h, 100 nL compound, profiling panel (AID 1169). Also: test concentration not given here. To be noted: JC-1 mitochondrial potential fluorescence, higher = more signal.
Assay [19] is described as follows: JC-1 mitochondrial signal, unstimulated MM1S myeloma – cell-based, JC-1 fluorescence, 24 h, 100 nL compound, profiling panel (AID 1170). Also: test concentration not given here. Particulars: MM1S mitochondrial potential, higher = more signal.
Assay [20] can be described thus: resazurin metabolic signal in A549 cells – cell-based, resazurin fluorescence, 24 h, PK04 Diversity Set, profiling panel (AID 1171). Also: test concentration not given here. Particulars: A549 viability, higher = more signal, called active from +8 up or from −8 down. On the technique in general: The colour change of resazurin is a common sign of viable cells or microbes.

As to `COC(=O)CC=C[C@H](C)[C@@H](OCc1cccc(Br)c1)[C@@H](C)[C@H](OC)C1CCCCC1`, the z-score in assay [1] was -0.533 (inactive); in [3], 1.82 (inactive); in assay [4] it was 0.675 (inactive); in [5], -0.0293 (inactive); in assay [6], 0.686 (inactive); in assay [7], 0.433. Also, the z-score in assay [8] was -0.453 (inactive); in [9] it was 0.286 (inactive); in [10] it was 0.664; in assay [11] it was 0.836; in assay [12] it was 0.128; in assay [13], 1.21. Also, the z-score was -2.16 in assay [14]; -0.474 in assay [15]; 0.918 in assay [16]; 0.831 (inactive) in assay [17]; 0.00209 in assay [18]; -0.324 in assay [19]. Further, in assay [20], the z-score is 0.0303 (inactive). For the same molecule, the composite z-score in [2] was -0.333.
On to `CCOC(=O)[C@H](CC(C)C)NC(=O)CCC1CC(OC(=O)NCc2ccc3c(c2)OCO3)CC2(CCCC(COC(=O)NCc3cccc(C(F)(F)F)c3)O2)O1` (stereo not given in full), for which the z-score was -0.457 (inactive) in [1]; 1.73 (inactive) in assay [3]; 0.182 (inactive) in [4]; 0.286 (inactive) in [5]; 0.297 (inactive) in assay [6]; 0.427 in assay [7]. For the same molecule, the z-score in [8] is 1.46 (inactive); in assay [9], 0.179 (inactive); in [10] it was 1.2; in assay [11], 0.112; in [12], 0.214; in [13] it was -0.503. For the same molecule, the z-score in assay [14] is 0.0777; in [15], -3.36; in assay [16] it was 1.85; in [17] it was -0.176 (inactive); in assay [18] it was 0.525; in assay [19], -0.412. In addition, the z-score in assay [20] was -0.175 (inactive). In [2], the composite z-score was 0.125.
On to `O=C1[C@H]2[C@H]3[C@H](O)[C@H](O)CC(=NOCc4ccccc4)[C@@H]3CC[C@H]2C(=O)N1Cc1ccc2c(c1)OCO2`, for which the z-score in [1] was 0.0628 (inactive); in assay [3], 6.28 (inactive); in [4] it was 1.02 (inactive); in [5], 1.06 (inactive); in [6], 0.354 (inactive); in [7], 0.0008. Besides, the z-score in [8] was 1.09 (inactive); in assay [9], 0.665 (inactive); in [10], -1.01; in assay [11], -0.152; in assay [12], -0.121; in assay [13], -0.937. The z-score in assay [14] was 0.266; in assay [15], -2.81; in assay [16], -0.335; in assay [17] it was 0.17 (inactive); in assay [18], -0.234; in [19], -0.0728. In assay [20], the z-score was 0.688 (inactive). In assay [2], this molecule registered a composite z-score of 0.217.
With `O=C1CCCC=C1C(O)CCCCBr` (stereo not given), the z-score was 0.549 (inactive) in [1]; 3.79 (inactive) in assay [3]; 1.15 (inactive) in assay [4]; 1.02 (inactive) in assay [5]; 0.759 (inactive) in assay [6]; 0.231 in [7]. Also, the z-score was -0.772 (inactive) in assay [8]; 0.241 (inactive) in assay [9]; -0.921 in assay [10]; -1.75 in assay [11]; 0.593 in assay [12]; -4.6 in assay [13]. Moreover, the z-score in [14] is -3.52; in assay [15], -3.71; in assay [16], -0.504; in [17], 0.482 (inactive); in [18], -0.967; in assay [19], -3.04. In addition, the z-score in assay [20] was -2.06 (inactive). In addition, the composite z-score in assay [2] came out at 0.155.
Consider `O=C1[C@H]2[C@H]3[C@H](O)[C@H](O)CC(=NOC[C@@H](O)COCc4ccco4)[C@H]3CC[C@H]2C(=O)N1c1ccc(F)cc1F`, for which the z-score in assay [1] was -0.575 (inactive); in [3] it was 1.12 (inactive); in assay [4], -0.479 (inactive); in assay [5], 0.679 (inactive); in [6], -1.14 (inactive); in [7], 1.69. The z-score is -0.249 (inactive) in assay [8]; 0.498 (inactive) in [9]; 1.09 in assay [10]; 1.1 in [11]; 1.06 in assay [12]; -0.0367 in assay [13]. The z-score in assay [14] is 0.621; in [15], -0.478; in assay [16], 0.501; in [17], -0.162 (inactive); in [18], -0.117; in assay [19], -1.68. For the same molecule, in assay [20], the z-score is 0.224 (inactive). This molecule also gave a composite z-score in assay [2] of 0.153.
As for `O=c1n(Cc2cc3c(cc2Cl)OCO3)c(=O)n2n1CC[C@@H]1C(=NOC[C@@H](O)COCc3ccco3)[C@H]3O[C@H]3[C@@H](O)[C@@H]12`, the z-score is -0.289 (inactive) in assay [1]; 0.0384 (inactive) in assay [3]; 0.012 (inactive) in [4]; -0.258 (inactive) in assay [5]; -0.138 (inactive) in assay [6]; 0.393 in [7]. Moreover, the z-score in [8] was 0.0338 (inactive); in assay [9] it was -1.95 (inactive); in assay [10], -0.278; in assay [11] it was -0.158; in [12], -0.322; in assay [13] it was 0.105. Also, the z-score in [14] is 0.0423; in [15], -0.552; in [16], -0.611; in assay [17], -1.6 (inactive); in assay [18] it was 0.0236; in assay [19] it was -0.211. Moreover, the z-score in [20] was -0.127 (inactive). For the same molecule, the composite z-score in assay [2] is 0.175.
On to `COC(=O)[C@H](C)NC(=O)CCC1CC(OC(=O)NCc2cccc3ccccc23)CC2(CCCC(COC(=O)NCC(c3ccccc3)c3ccccc3)O2)O1` (stereo not given in full), for which the z-score is 0.223 (inactive) in assay [1]; -0.228 (inactive) in [3]; -0.0825 (inactive) in assay [4]; -1.34 (inactive) in assay [5]; -0.242 (inactive) in assay [6]; 0.863 in assay [7]. The z-score was -0.121 (inactive) in assay [8]; 1.09 (inactive) in assay [9]; 1.47 in [10]; -0.101 in assay [11]; -0.294 in assay [12]; -0.618 in [13]. The z-score was -3.41 in [14]; -1.22 in [15]; 1.21 in [16]; -0.0303 (inactive) in assay [17]; -0.125 in assay [18]; -0.493 in [19]. Besides, the z-score in assay [20] is 2.23 (inactive). This molecule returned a composite z-score in assay [2] of -0.0562.
In the case of `CCOC(=O)[C@H](CC(C)C)NC(=O)CCC1CC(OC(=O)NCc2cccc3ccccc23)CC2(CCCC(COC(=O)NCCOC)O2)O1` (stereo not given in full), the z-score is 1.24 (inactive) in assay [1]; -0.137 (inactive) in [3]; 0.184 (inactive) in assay [4]; -0.283 (inactive) in assay [5]; -0.196 (inactive) in assay [6]; 0.142 in assay [7]. The z-score in assay [8] is 1.05 (inactive); in assay [9], 0.96 (inactive); in assay [10] it was -0.464; in assay [11], 2.3; in [12] it was 0.217; in assay [13], 0.442. The z-score in assay [14] was -0.441; in assay [15], 0.643; in assay [16], 1.01; in assay [17], -0.356 (inactive); in assay [18] it was -0.198; in [19], -0.834. For the same molecule, in assay [20], the z-score was 0.781 (inactive). In assay [2], this molecule had a composite z-score of -0.0559.
